PubChem BioAssay AID588773 (The Scripps Research Institute Molecular Screening Center, 2011)

assay: competitive ABPP of pPAFAH versus proteome off-targets – biochemical, gel-based, FP-Rh fluorescence, mouse, HTS hit compounds, selectivity assay for pPAFAH inhibitor project, late-stage follow-up (AID 588773); conditions: MW 30 kDa protein, at 10 µM, active compounds read high;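 active = inhibition of plasma PAF acetylhydrolase at a set limit or more at 0.1 µM, with tenfold selectivity over all off-targets; inactive = inhibition below the limit or weaker selectivity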

inhibition, inactive:
O=C(Oc1ccc(Oc2ccccc2)cc1)N1CCC(O)CC1 5%
O=C(CCCSc1ccc(Cl)cc1)Nc1cc(S(=O)(=O)N2CCOCC2)ccc1O 19%
CCCCOC(=O)c1ccc(OC(=O)N2CCOCC2)cc1 14%
O=C(Oc1ccc(-c2ccccc2)cc1)N1CCOCC1 44%
O=C(Oc1nsnc1N1CCOCC1)N1CCOCC1 35%
O=C(/C=C/c1cccs1)c1cc(Br)ccc1OC(=O)N1CCOCC1 19%
O=C(Oc1ccc(-c2ccccc2)cc1)N1CCCCC1 69%
